# Among all 220,000 compounds or so, about 5,700 (2.6%) were called active. Another 18% or so got no clear call; they are omitted. Calls come from the whole dose curve; as a rule, active = well fitted inhibition curve with a large enough effect; inconclusive = small, poorly fitted or top-dose-only effect; inactive = no such curve, though single readings can be large or run the other way. This excerpt belongs to a sample that is enriched for actives.
# Target: Lysine-specific demethylase 5B (Homo sapiens) (UniProt Q9UGL1)
# Sequence (Q9UGL1 whole entry, looked up): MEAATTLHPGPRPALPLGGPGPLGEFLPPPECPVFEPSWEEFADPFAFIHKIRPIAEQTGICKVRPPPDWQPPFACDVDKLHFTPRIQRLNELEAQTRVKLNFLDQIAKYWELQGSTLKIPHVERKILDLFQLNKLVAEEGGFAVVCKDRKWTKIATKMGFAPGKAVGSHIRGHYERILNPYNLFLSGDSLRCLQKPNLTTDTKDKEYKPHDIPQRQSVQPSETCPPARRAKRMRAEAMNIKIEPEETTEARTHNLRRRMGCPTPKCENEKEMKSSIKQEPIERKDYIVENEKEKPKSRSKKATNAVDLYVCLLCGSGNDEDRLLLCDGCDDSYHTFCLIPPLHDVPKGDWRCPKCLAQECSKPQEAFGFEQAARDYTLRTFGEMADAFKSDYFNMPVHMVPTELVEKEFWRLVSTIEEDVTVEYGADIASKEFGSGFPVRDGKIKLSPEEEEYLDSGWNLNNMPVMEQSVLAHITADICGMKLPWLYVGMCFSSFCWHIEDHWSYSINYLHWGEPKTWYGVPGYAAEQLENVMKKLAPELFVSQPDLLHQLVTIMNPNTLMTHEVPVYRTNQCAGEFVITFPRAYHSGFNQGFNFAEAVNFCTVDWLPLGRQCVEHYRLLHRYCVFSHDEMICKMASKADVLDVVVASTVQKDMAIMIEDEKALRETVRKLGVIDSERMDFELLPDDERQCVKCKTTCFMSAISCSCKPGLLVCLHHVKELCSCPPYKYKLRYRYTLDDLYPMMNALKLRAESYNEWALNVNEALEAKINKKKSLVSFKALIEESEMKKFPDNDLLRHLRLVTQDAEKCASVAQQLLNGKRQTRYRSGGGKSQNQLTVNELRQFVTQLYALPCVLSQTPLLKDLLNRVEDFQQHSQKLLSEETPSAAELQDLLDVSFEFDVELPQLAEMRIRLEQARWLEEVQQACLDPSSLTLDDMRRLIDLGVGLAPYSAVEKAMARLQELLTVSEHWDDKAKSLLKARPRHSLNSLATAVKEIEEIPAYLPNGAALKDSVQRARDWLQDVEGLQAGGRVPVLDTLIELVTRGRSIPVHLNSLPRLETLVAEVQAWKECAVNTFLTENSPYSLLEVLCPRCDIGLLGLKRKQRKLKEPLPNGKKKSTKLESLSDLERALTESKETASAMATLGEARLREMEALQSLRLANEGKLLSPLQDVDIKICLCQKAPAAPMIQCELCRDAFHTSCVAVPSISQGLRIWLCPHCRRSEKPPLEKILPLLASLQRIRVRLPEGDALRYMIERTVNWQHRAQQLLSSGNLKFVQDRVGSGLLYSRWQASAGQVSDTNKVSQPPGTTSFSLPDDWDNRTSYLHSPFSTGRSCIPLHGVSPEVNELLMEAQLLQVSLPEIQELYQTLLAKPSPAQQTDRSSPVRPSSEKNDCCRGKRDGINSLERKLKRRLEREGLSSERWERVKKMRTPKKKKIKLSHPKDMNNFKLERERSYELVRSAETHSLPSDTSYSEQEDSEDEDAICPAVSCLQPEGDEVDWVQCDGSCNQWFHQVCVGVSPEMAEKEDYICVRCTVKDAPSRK
# Assay: Primary screen for KDM5B Histone Demethylases FDH-coupled qHTS; note: nearly all actives have a fitted effect of over 70% in size; for activity change, negative = inhibition: 0% is about no effect
# Conditions: FDH-coupled NADH fluorescence (FDH is formaldehyde dehydrogenase); series mostly up to 57.7 µM; activity change, negative = inhibition: at the top concentration
# How it was run: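 Here, H3K4me3 peptide (12.5 µM in substrate mix) is demethylated by KDM5BΔAP, 200 nM final, after 10 min compound exposure. Formaldehyde product is coupled through FDH (0.25 U/mL in mix) to NADH fluorescence; 30-min ΔRFU feeds dose-response curves.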
# Potency is the fitted concentration of half-maximal effect.
Structure (SMILES),"activity change, negative = inhibition",Potency
COc1ccc(C(=O)N[C@@H]2C[C@H](COc3cccc(C)n3)[C@@H](O)[C@H]2O)cc1,-15.3% [at 86.2 µM] (inactive),
Fc1ccc(NC(=S)NCC(c2ccccc2)c2ccccc2)cc1,-19.1% (inactive),
N#CCc1ccc(OCC(O)Cn2cnc3ccc(Cl)cc3c2=O)cc1 (stereo not given),4.38% (inactive),
Fc1ccc(-c2ccnc3nc(C4CCC4)nn23)cc1,,31.6 µM (active)
Cc1ccc2[nH]c(=O)c(CCC(=O)NCc3ccncc3)cc2c1,,25.1 µM (active)
CN1CCN(Cc2ccc(Nc3ncc(-c4cccnc4)c4c3OCC4)cc2)CC1,-29.8% [at 86.2 µM] (inactive),
CC(C)(C)C(=O)COC(=O)c1cc(-c2ccccc2)c(N2CCOCC2)s1,-15.4% (inactive),
Cc1ccc(C(=O)NC2CCSC2=O)cc1C (stereo not given),11.2% (inactive),
COc1cccc(-c2nc3ccc(-c4ccc5c(c4)OCO5)cc3o2)c1OC,-2830% (inactive),
Cn1ccnc1C(=O)N1CCC2(CC1)CN(c1ncccn1)CC2CO (stereo not given),,22.4 µM (active)
Oc1ccccc1CN1C[C@H](O)C[C@H]1c1nc(Cc2ccc(F)cc2Cl)no1,7.24% [at 86.2 µM] (inactive),
COCCNc1nc2c(c(=O)n(C)c(=O)n2C)n1CCc1ccccc1,2.93% (inactive),
O=C(NCCc1nc2ccccc2[nH]1)c1ccc(N2CCCN(Cc3ccccc3)C2=O)cc1,2.86% (inactive),
COc1ccc(NC(=O)CSCc2ccc(F)cc2Cl)cc1,2.87% (inactive),
COCCOc1ccc(-c2noc([C@@H]3CCCN3Cc3cccnc3)n2)cn1,-24.5% [at 86.2 µM] (inactive),
CN(Cc1nnc(-c2ccc(Br)s2)o1)C1CCCC1,-4.13% (inactive),
COc1ccc(-c2ccc3nnc(CNC(=O)C(C)Oc4ccc(Cl)cc4)n3n2)cc1 (stereo not given),,28.2 µM (active)
COc1ccc(-n2nc(-c3ccccc3)n(CC(=O)N(C)CC(C)C)c2=O)cc1,,31.6 µM (active)
COc1ccc2c(C)c(CC(=O)NCc3ccco3)c(=O)oc2c1,-963% (inactive),
CCC(C)C(NC(=O)NCc1ccc(C)cc1)C(=O)O (stereo not given),23.5% (inactive),
Cc1ccc(C(=O)NC2CCN(c3cnn(CC4CC4)c(=O)c3)CC2)c(C)c1,-10.1% (inactive),
O=C(NC1CCCCC1)c1cc(C2CC2)on1,20.7% (inactive),
CC(C)CNC(=O)NCC1Cn2cccc2C(=O)N1Cc1ccccc1 (stereo not given),-2.01% (inactive),
Cc1cc(NC(=O)CSc2nc(=O)cc(N)n2-c2ccc(F)cc2)no1,7.62% (inactive),
Cc1ccc(NC(=O)CN(C)C(=O)c2nc(-c3ccccc3)oc2C)cc1,8.05% (inactive),

Structure (SMILES),"activity change, negative = inhibition",Potency
Cc1cc2oc(=O)cc(CN3CCN(CCc4ccncc4)CC3)c2cc1C,-2.75% (inactive),
O=C(CSc1ncc(CO)n1Cc1ccc(F)cc1)NCc1ccc2c(c1)OCO2,13.1% (inactive),
O=[S+]([O-])(Nc1ccccc1)c1ccc2c(c1)OCCN(Cc1cccs1)C2,-9.43% [at 86.2 µM] (inactive),
COc1ccccc1CN1CC[C@@H](CO)N(C)c2ncccc2C1,,31.6 µM (active)
Cc1nn(CC(=O)NC(C)(C)C)c(C)c1S(=O)(=O)N1CCCC(C(=O)N2CCC(C)CC2)C1 (stereo not given),16.9% (inactive),
Cc1ccc2c(C(=O)O)cc(NC(=O)C(C)C)cc2n1,,20 µM (active)
COc1ccc(-c2onc(C)c2C(=O)NCc2ccc3c(c2)OCO3)cc1,-8.26% (inactive),
CCOc1ccc(CC(=O)N2CCCC3(C2)Nc2cccnc2NC3=NC2CCCC2)cc1 (stereo not given),,28.2 µM (active)
CC(C)NC(=O)C1(CCO)CC12CCOCC2 (stereo not given),-10.3% (inactive),
COc1nc2nc(CCc3ccccc3)n(C)c2cc1-c1cncnc1,-15.5% [at 86.2 µM] (inactive),
Cc1ccc(NC(=O)c2ccccc2SCC(=O)NC2CC2)c(C)c1,-7.22% (inactive),
O=C(NCc1ccc2c(c1)OCO2)c1noc(-c2ccc(F)cc2)n1,7.84% (inactive),
CC1(C)CC(=O)C2=C(C1)OC(N)=C(C#N)C2c1ccc(C(F)(F)F)cc1 (stereo not given),19.7% (inactive),
Cc1nnn2c(C(=O)NC3CC3)cccc12,,35.5 µM (active)
Cc1c(-c2ccc(F)cc2)[nH]c2ccc(CNC(=O)c3ccc(CO)o3)cc12,,22.4 µM (active)
CN(C)c1ccc(C(=O)N[C@H]2C[C@H]3C(=O)NC[C@@H](CCC(=O)N4CCCCC4)N3C2)cc1,-22.1% (inactive),
Cc1ccc(N2CCN(C(=O)CCc3c(C)nc4c(c3C)c(=O)n(C)c(=O)n4C)CC2)c(C)c1,-17.7% (inactive),
O=C(NC1CCCN(c2cc(-c3ccccc3)[nH]n2)C1)c1cccc(Cl)c1 (stereo not given),-14.6% (inactive),
COc1ccc(OC)c2[nH]c(C(=O)NCC(=O)Nc3nc(C)cs3)cc12,29.2% (inactive),
CSCCC(NC(=O)[C@@H](NC(=O)c1ccc(F)cc1)C(C)C)c1nnc2ccccn12 (stereo not given in full),1.26% (inactive),
CCCc1nnc2sc(-c3ccc4c(c3)OCCO4)nn12,109% (inactive),
Cc1ccc(CNC(=O)Cc2cn(C)c3ccccc23)cc1,31% (inactive),
O=C(Nc1cc(F)ccc1F)N1CCC2(CC1)Oc1ccccc1C(=O)N2Cc1ccccc1F,-2.84% (inactive),
Cn1nccc1C(=O)NC1CCCN(c2cc(-c3ccc(F)cc3)[nH]n2)C1 (stereo not given),-17.7% (inactive),
COc1ccc(CCC(=O)N2C[C@@H](Oc3ccccc3)C[C@H]2C(=O)N2CCOCC2)cc1,9.49% (inactive),

Structure (SMILES),"activity change, negative = inhibition",Potency
O=C1Cc2cc(-c3csc(Nc4ccc(F)cc4)n3)ccc2N1,-0.328% (inactive),
COc1cccc(CN2CCc3c(cc(C(=O)NCCN4CCCCC4)n3C)C2)c1,,22.4 µM (active)
CCC(C(=O)Nc1cccc(-c2nc3cccnc3s2)c1C)c1ccccc1 (stereo not given),-12.9% (inactive),
CN(CC(=O)N1CCCC1)c1nc(-c2cccs2)nc2ccccc12,4.38% (inactive),
CCOc1cccc(CC(=O)N2CCc3c([nH]c4ccccc34)C2c2ccc(F)cc2)c1OCC (stereo not given),-19.1% (inactive),
CN(C)c1cccc(-c2cn(C)c(=O)n3cc(COc4ccc(Cl)cc4)nc23)c1,,25.1 µM (active)
COc1nccnc1NC1CCN(C(=O)NCc2ccccc2)CC1,,28.2 µM (active)
Cc1cccc(C(=O)N2CCC(OC3CCN(Cc4ccccc4)CC3)CC2)c1,13.2% (inactive),
O=C1NC(C(=O)NCc2ccccn2)Cn2cccc21 (stereo not given),-25.1% (inactive),
COc1ccc(CNC(=O)c2ccc(CS(=O)c3ccc(C)cc3)o2)cc1OC (stereo not given),-8.94% (inactive),
CCCc1noc(CSc2nc(-c3ccco3)nc3ccccc23)n1,-14% (inactive),
O=C(NC1CCCN(c2cc(-c3ccc(Cl)cc3)[nH]n2)C1)c1ccncc1 (stereo not given),-2.2% (inactive),
Cc1ccc(C)c(-c2cc3c(=O)n(CCNC(=O)Cc4ccsc4)ccn3n2)c1,16.8% (inactive),
N#Cc1cccc(C2CCN(C(=O)C3CCN(C(=O)C4CC4)CC3)CC2)c1,-1.85% (inactive),
COc1ccccc1NC(=O)C1c2ccccc2C(=O)N(CC(C)C)C12CCCC2 (stereo not given),0.393% (inactive),
CC1(c2cccnc2)N(Cc2ccccc2)C(=O)OC12CCN(C(=O)c1cccc(Cl)c1)CC2 (stereo not given),-16% (inactive),
CN(CCc1ccccn1)C(=O)c1ccc(OC2CCN(CCc3ccccc3)CC2)cc1,-6.05% (inactive),
O=C(c1ccco1)N1CCC(C(=O)N2CCN(C(=O)C3CC3)CC2)CC1,0.121% (inactive),
O=C(NCc1ccc(Cl)cc1)c1cc(-c2ccc[nH]2)n[nH]1,-9.79% (inactive),
COc1cccc(N(CC(=O)NC2CCCC2)C(=O)Cn2nnc(-c3ccc(C)o3)n2)c1,8.14% (inactive),
Nc1nc2ccc([N+](=O)[O-])cc2[n+]([O-])n1,-18% (inactive),
Cc1ccc(-c2noc(Cn3cnc(C#N)n3)n2)cc1,7.52% (inactive),
COc1cc(/C=C(\C#N)C(=O)C(C)(C)C)ccc1OCc1c(Cl)cccc1Cl,-26.9% (inactive),
COc1ccc(CNC(=O)N[C@@H]2CN(c3ccncn3)C[C@H]2CN(C)C)cc1,-21% (inactive),
COc1cccc(-c2noc(CC3CCN(C(=O)c4ccc(F)cc4)CC3)n2)c1,10.6% (inactive),

Structure (SMILES),"activity change, negative = inhibition",Potency
CCc1nn(C(C)C(=O)NCc2ccccc2Cl)c(=O)c2cc3occc3n12 (stereo not given),8.4% (inactive),
CCOc1ccc(CC(=O)N[C@@H]2CN(c3ncccn3)C[C@H]2CN(C)C)cc1,,25.1 µM (active)
CC1(C)C/C(=N/Nc2ccc([N+](=O)[O-])cc2[N+](=O)[O-])C(C)(C)O1,22% (inactive),
CCCc1nc(SCC(=O)N2CCCC2)c2c(=O)n(C)c(=O)n(C)c2n1,37.7% (inactive),
Cc1ccc(-n2c(SC(C)C(=O)c3ccc(F)c(F)c3)nnc2N2CCOCC2)cc1 (stereo not given),16.4% (inactive),
Cc1noc(C)c1CCCNC(=O)c1ccc(N(C)C2CCOC2)nc1 (stereo not given),1.14% (inactive),
CC1CCCN(CC(=O)Nc2cc(Cl)ccc2Oc2ccccc2)C1 (stereo not given),21.3% (inactive),
CCCCCCCCNS(=O)(=O)/C=C/c1cc(C)ccc1CNC(=O)OC(C)(C)C,-5.34% (inactive),
Cc1cc2oc(=O)cc(CN3CCN(S(=O)(=O)c4ccc5c(c4)OCCO5)CC3)c2cc1C(C)C,9.68% (inactive),
Cn1c(SCc2ccc(F)cc2)nnc1-c1ccncc1,17.7% (inactive),
O=C(c1ccc2nccn2c1)N1CCOCC1,,100 µM (active)
Cc1cc(C(=O)N2CCC3(CC2)CC(C(=O)N2CCOCC2)N(C)C3)nn1C (stereo not given),9.57% (inactive),
CNC(=O)[C@@H]1CN(Cc2cccc(OC)c2)C[C@H]1CO,-15.8% (inactive),
COc1ccc2cc(C(=O)N3C[C@@H](Oc4ccccc4)C[C@H]3C(=O)N3CCOCC3)[nH]c2c1,,28.2 µM (active)
CN(CC(=O)Nc1ccc2c(c1)OC1(CCCCC1)O2)Cc1cccs1,-7.79% (inactive),
Cc1ccc(C)c(NC(=O)C(c2ccccc2)n2cnc3c2c(=O)n(C)c(=O)n3C)c1 (stereo not given),-13.9% (inactive),
COc1ccc(F)cc1-c1ncc2c(n1)OCCN(CC1CC1)C2=O,,35.5 µM (active)
COCCNC(=O)c1cnc2n[nH]c(-c3ccccc3OC)c2n1,-15.1% [at 86.2 µM] (inactive),
CCC1CCc2c(sc(NC(=O)C(CC)CC)c2C#N)C1 (stereo not given),-14.6% (inactive),
CC(C)NC(=O)N1Cc2[nH]cnc2C[C@H]1c1nc(-c2ccc(Cl)cc2)no1,,31.6 µM (active)
N#Cc1cc2c(nc1N1CCN(C3CCCC3)C(CCO)C1)CCCC2 (stereo not given),,28.2 µM (active)
CN(CCc1cn[nH]c1)c1ccc(-c2nc(-c3ccccc3F)no2)cn1,,28.2 µM (active)
O=C(O)C/C(=C/c1cccc(Cl)c1)c1nc2ccccc2o1,-27.5% (inactive),
CC1(C(=O)NCc2ccc3c(c2)OCO3)CCc2cnc(NCc3ccccc3)nc21 (stereo not given),,25.1 µM (active)
CCc1noc(-c2cn(C3CCN(C(=O)c4ccc(Cl)cc4)C3)nn2)n1 (stereo not given),1.84% (inactive),
